The values below come from PubChem BioAssay (Tox21).

Calls of active or inactive are those of the source. Unless noted, calls come from the whole dose curve; as a rule, active = well fitted curve in the direction sought with a large enough effect in the repeat runs; inconclusive = weak or mixed curves; inactive = no such curve, though single readings can be large; an effect the other way counts as inactive or inconclusive.

Test [1] can be described thus: qHTS assay to identify small molecule antagonists of the glucocorticoid receptor (GR) signaling pathway - cell viability counter screen (AID 720693). Note: nearly all actives have a fitted effect of over 55% in size.
A short description of test [2]: qHTS assay for identifying genotoxic compounds that show differential cytotoxicity against isogenic chicken DT40 cell lines with known DNA damage response pathways - wild type cell line (AID 743012). Note: nearly all actives have a fitted effect of over 60% in size. Note: potency is the fitted concentration of half-maximal effect. A digest of the protocol: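 300 wt DT40 cells/well; cpd (DMSO) pintool-transferred after ~0.5 h at 37 C/5% CO2; 40 h incubation; CellTiter-Glo added, 30 min RT; luminescence read.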
On the technique in general: qHTS replaces the single test concentration by a dilution series.

The nature of test [3]: qHTS assay for identifying genotoxic compounds that show differential cytotoxicity against isogenic chicken DT40 cell lines with known DNA damage response pathways - Rev3 mutant cell line (AID 743014). Note: nearly all actives have a fitted effect of over 55% in size. Note: potency is the fitted concentration of half-maximal effect.
Test [4] is described as follows: qHTS assay for identifying genotoxic compounds that show differential cytotoxicity against isogenic chicken DT40 cell lines with known DNA damage response pathways - Rad54/Ku70 mutant cell line (AID 743015). Note: nearly all actives have a fitted effect of over 60% in size. Note: potency is the fitted concentration of half-maximal effect.
Test [5] is described as follows: qHTS assay to identify small molecule antagonists of the androgen receptor (AR) signaling pathway - cell viability counter screen (AID 743033; note: nearly all actives have a fitted effect of over 45% in size).
Test [6] in a line: qHTS assay to identify small molecule antagonists of the androgen receptor (AR) signaling pathway using the MDA cell line - cell viability counter screen (AID 743041; note: nearly all actives have a fitted effect of over 45% in size). A digest of the protocol:
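In this qHTS counter assay, fluorescence intensity after CellTiter-Fluor addition indicated viability of MDA-kb2 AR-luc cells given compounds and R1881 for 16 h at 37C.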

Test [7] is described as follows: qHTS assay to identify small molecule antagonists of the thyroid receptor (TR) signaling pathway - cell viability counter screen (AID 743064). Note: nearly all actives have a fitted effect of over 50% in size. Note: potency is the fitted concentration of half-maximal effect. A digest of the protocol:
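Plate GH3.TRE-Luc cells; incubate 4 h at 37 °C; add compound, then T3 to 1 nM final; incubate 23.5 h; add CellTiter-Fluor; incubate 30 min at 37 °C, 5% CO2; read fluorescence.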

Test [8] concerns thyroid hormone receptor (rat, GH3 cells). In words: qHTS assay to identify small molecule agonists of the thyroid receptor (TR) signaling pathway (AID 743066; calls by dose curve).
Test [9] is described as follows: qHTS assay to identify small molecule antagonists of the estrogen receptor alpha (ER-alpha) signaling pathway - cell viability counter screen (AID 743074; calls by dose curve;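 note: HEK293 cells carrying ER-alpha-UAS-bla reporter stimulated with 17beta-estradiol; nearly all actives have a fitted effect of over 45% in size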).
A short description of test [10]: qHTS assay to identify small molecule antagonists of the estrogen receptor alpha (ER-alpha) signaling pathway using the BG1 cell line - cell viability counter screen (AID 743081).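 Note: compound given together with 17beta-estradiol as the ER stimulus; nearly all actives have a fitted effect of over 45% in size.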
Test [11] concerns the target Estrogen receptor (Homo sapiens) (UniProt P03372). Kind of test: qHTS assay to identify small molecule antagonists of the estrogen receptor alpha (ER-alpha) signaling pathway (AID 743069; active = well fitted curve in the direction sought with a large enough effect in the signal ratio in the repeat runs, not every such curve was filed as active; inconclusive = weak or mixed curves, or effect the other way; inactive = no such curve, though single readings can be large or run the other way; the % refers to the signal ratio; note: potency is the fitted concentration of half-maximal effect). A digest of the protocol: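 A 17beta-estradiol challenge was applied right after compound transfer to ER-alpha-UAS-bla HEK293 cells previously kept in charcoal-stripped serum. Plates stood 18 hr at 37C and 5% CO2; fluorescence was read following 2 hr FRET substrate loading at room temperature.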

The target is the same in test [12]. Kind of test: qHTS assay to identify small molecule agonists of the estrogen receptor alpha (ER-alpha) signaling pathway (AID 743075; calls by dose curve;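 note: HEK293 GripTite cells with ER-alpha and UAS-driven beta-lactamase reporter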).
Test [13] has the same target. In words: qHTS assay to identify small molecule agonists of the estrogen receptor alpha (ER-alpha) signaling pathway using the BG1 cell line (AID 743079). Note: nearly all actives have a fitted effect of over 20% in size. Conditions: BG1Luc4E2 cells, ERE-luciferase agonist, 22 h; activation: at 70.3 µM (top of the series).
Test [14] can be described thus: qHTS assay to identify small molecule antagonists of the thyroid receptor (TR) signaling pathway (AID 743065). Note: nearly all actives have a fitted effect of over 55% in size. Note: potency is the fitted concentration of half-maximal effect. A digest of the protocol:
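GH3.TRE-Luc rat pituitary cells carrying two TR response elements driving luciferase were plated for 4 h, given compound plus 1 nM T3 (final), and incubated 23.5 h at 37 C. ONE-Glo luminescence measured reporter inhibition; CellTiter-Fluor fluorescence tracked cytotoxicity.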

The nature of test [15]: qHTS assay to identify small molecule antagonists of the estrogen receptor alpha (ER-alpha) signaling pathway using the BG1 cell line (AID 743080; calls by dose curve;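 note: BG1 cells stimulated with 17beta-estradiol alongside compound; nearly all actives have a fitted effect of over 25% in size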). In outline:
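Seeding, 24 h rest, compound transfer from DMSO, 17beta-estradiol addition, 21.5 h incubation, CellTiter-Fluor (30 min, 37 C), then ONE-Glo (30 min, room temperature): this sequence was run on BG1-Luc-4E2 reporter cells.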

In a further test the target is Aromatase (Homo sapiens) (UniProt P11511). In words: qHTS assay to identify aromatase inhibitors (AID 743083). Note: nearly all actives have a fitted effect of over 55% in size.
The target in test [16] is Androgen receptor (Homo sapiens) (UniProt P10275). In words: qHTS assay to identify small molecule agonists of the androgen receptor (AR) signaling pathway (AID 743036; active = well fitted activation curve with a large enough effect in the signal ratio in the repeat runs, with a control signal flat, not every such curve was filed as active; inconclusive = weak or mixed curves, or effect the other way; inactive = no such curve, though single readings can be large or run the other way; the % refers to the signal ratio). In outline:
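Reporter line: GeneBLAzer AR-UAS-bla-GripTite (HEK293). Steps: plate cells, 4 h rest, add compounds, 16 h at 37C, add LiveBLAzer B/G substrate, 2 h at RT, read fluorescence.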

Test [17] has the same target. Kind of test: qHTS assay to identify small molecule agonists of the androgen receptor (AR) signaling pathway using the MDA cell line (AID 743040; note: nearly all actives have a fitted effect of over 20% in size). In outline: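 Cell-based luciferase reporter: MDA-kb2, MMTV promoter (AR + GR response elements). 16 h compound exposure at 37C; ONE-Glo, 30 min RT, luminescence.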

Estrogen receptor (Homo sapiens), sequence (P03372 whole entry, looked up): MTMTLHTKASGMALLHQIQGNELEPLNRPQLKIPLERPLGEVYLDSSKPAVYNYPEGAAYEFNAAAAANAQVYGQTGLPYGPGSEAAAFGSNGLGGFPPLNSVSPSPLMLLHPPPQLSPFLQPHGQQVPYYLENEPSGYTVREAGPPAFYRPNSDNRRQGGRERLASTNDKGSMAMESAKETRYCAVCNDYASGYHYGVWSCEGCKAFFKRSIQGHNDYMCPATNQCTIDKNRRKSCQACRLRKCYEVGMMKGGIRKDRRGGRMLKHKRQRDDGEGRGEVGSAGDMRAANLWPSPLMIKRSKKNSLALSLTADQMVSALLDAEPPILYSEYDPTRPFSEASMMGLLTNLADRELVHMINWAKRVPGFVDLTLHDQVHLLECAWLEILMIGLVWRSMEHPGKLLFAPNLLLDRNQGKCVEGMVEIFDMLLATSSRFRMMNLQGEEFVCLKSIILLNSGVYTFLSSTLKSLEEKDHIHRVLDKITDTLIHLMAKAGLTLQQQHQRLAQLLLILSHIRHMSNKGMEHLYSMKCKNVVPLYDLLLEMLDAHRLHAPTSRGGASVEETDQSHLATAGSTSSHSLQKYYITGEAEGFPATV
Aromatase (Homo sapiens), sequence (P11511 whole entry, looked up): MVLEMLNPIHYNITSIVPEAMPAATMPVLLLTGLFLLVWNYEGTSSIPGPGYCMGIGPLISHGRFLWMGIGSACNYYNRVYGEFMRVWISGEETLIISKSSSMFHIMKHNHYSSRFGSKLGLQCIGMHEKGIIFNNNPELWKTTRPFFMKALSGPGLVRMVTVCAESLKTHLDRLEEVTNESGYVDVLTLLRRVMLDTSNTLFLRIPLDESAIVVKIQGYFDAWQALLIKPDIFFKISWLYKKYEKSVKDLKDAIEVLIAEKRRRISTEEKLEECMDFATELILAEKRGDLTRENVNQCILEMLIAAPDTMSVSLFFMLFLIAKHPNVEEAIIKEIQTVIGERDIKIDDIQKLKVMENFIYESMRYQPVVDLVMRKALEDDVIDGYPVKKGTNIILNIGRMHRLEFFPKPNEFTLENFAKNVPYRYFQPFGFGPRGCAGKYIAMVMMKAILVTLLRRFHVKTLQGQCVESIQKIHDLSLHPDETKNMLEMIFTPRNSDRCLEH
Androgen receptor (Homo sapiens), sequence (P10275 whole entry, looked up): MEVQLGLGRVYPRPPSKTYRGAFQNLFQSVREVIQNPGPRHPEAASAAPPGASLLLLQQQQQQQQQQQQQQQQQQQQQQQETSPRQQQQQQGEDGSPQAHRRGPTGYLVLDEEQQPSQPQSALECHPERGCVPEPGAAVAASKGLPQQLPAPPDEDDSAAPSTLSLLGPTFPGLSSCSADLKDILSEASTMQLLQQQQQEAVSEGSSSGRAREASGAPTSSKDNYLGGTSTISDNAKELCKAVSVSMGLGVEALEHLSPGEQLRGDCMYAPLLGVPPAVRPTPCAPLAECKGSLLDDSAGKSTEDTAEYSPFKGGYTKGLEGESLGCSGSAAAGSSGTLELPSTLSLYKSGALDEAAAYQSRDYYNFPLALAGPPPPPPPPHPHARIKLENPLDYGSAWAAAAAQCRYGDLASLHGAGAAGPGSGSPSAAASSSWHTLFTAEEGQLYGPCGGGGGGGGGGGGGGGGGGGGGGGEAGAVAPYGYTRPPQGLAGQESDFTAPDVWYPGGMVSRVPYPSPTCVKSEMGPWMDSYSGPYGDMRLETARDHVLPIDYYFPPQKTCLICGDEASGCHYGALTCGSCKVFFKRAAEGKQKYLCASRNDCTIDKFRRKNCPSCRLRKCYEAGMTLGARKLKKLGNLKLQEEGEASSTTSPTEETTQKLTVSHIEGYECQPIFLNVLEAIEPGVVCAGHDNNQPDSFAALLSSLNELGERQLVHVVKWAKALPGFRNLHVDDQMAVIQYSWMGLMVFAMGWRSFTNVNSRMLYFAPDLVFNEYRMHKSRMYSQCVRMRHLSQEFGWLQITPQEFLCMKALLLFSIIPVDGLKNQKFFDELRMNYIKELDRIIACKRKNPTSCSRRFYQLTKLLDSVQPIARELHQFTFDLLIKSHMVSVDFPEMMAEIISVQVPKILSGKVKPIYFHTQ

On to `Fc1c(F)c(F)c(Br)c(F)c1F`, for which the Potency entry in [1], in test [2], in test [3], in test [4], in [5] and in test [6] was “inactive” in each case. For the same compound, the Potency entry in [7], in test [9] and in test [10] was “inactive” in each case. For the same compound, the compound was called inactive in test [8].
Turning to `CCCCC(CC)C(=O)OCCOCCOCCOCCOC(=O)C(CC)CCCC` (stereo not drawn), the Potency result in test [1], in test [5], in test [6], in [7], in test [11] and in test [9] was “inactive” in each case. The Potency result in test [12], in test [13] and in test [10] was “inactive” each time. Further, the Potency in test [2] is 27.3 µM (active); in test [3] it was 43.3 µM (active); in test [4] it was 30.6 µM (active). Besides, the call in test [8] was inactive.
Regarding `CCC(C)(C)C1CCC(O)CC1` (stereo not drawn), the Potency entry in [1], in test [2], in [3], in test [4], in test [5] and in test [14] was “inactive” in each case. Further, the Potency result (in [11]; in [9]; in test [12]; in test [15]; in [10]; in the test with Aromatase (Homo sapiens)) was “inactive” each time. In test [8], the compound was classed as inactive.
For the compound `CCn1cc(C(=O)O)c(=O)c2cc(F)c(N3CCNCC3)nc21`, the Potency entry in test [1], in [2], in test [3], in test [4], in [5] and in test [6] was “inactive” throughout. In addition, the Potency entry in test [14], in [11], in test [9], in test [12], in [13] and in [15] was “inactive” throughout. The Potency result (in [10]; in the test with Aromatase (Homo sapiens)) was “inactive” throughout. In addition, in test [8], the call was inactive.
Consider `CCCCCC=CCC=CCCCCCCCC(=O)OCC`, for which the Potency result in test [1], in test [2], in [3], in test [4], in test [5] and in test [6] was “inactive” throughout. Moreover, the Potency result in test [14], in [11], in test [9], in [12], in test [13] and in [10] was “inactive” each time. Moreover, the Potency result with Aromatase (Homo sapiens) was “inactive”. In addition, the compound was classed as inactive in test [8].
For the compound `CCCCCCOC(=O)C(C)C`, the Potency entry in test [1], in [2], in test [3], in test [4], in test [5] and in [6] was “inactive” each time. Further, the Potency entry (in test [14]; in test [9]; in test [10]; with Aromatase (Homo sapiens)) was “inactive” in each case. Moreover, the outcome in [8] was inactive.
Take `N#C[C@@H]1C[C@@H]2C[C@@H]2N1C(=O)[C@@H](N)C12CC3CC(CC(O)(C3)C1)C2`: the Potency entry in test [1], in [2], in test [3], in test [4], in test [5] and in test [9] was “inactive” throughout. Moreover, the Potency result (in [12]; in [13]; in test [15]; in test [10]; with Aromatase (Homo sapiens)) was “inactive” each time.
In the case of `CCC(C)=O`, the Potency result in test [1], in [2], in test [3], in test [4], in [5] and in [6] was “inactive” each time. The Potency entry in [14], in test [9] and in test [10] was “inactive” each time. Also, in test [8], the outcome was inactive.
In the case of `O=C(CCCN1CCC(O)(c2ccc(Br)cc2)CC1)c1ccc(F)cc1`, the Potency result in [1], in test [5], in test [11], in [9], in [12] and in test [13] was “inactive” each time. Also, the Potency entry (in [15]; in [10]; with Aromatase (Homo sapiens)) was “inactive” each time. Moreover, the Potency in [2] was 5.07 µM (active); in [3], 2.85 µM (active); in test [4], 4.52 µM (active); in [14], 10.1 µM (active). In test [8], the compound was called inactive.
Regarding `CCCCCCCC/C=C\CCCCCCCC(=O)OC`, the Potency entry in [1], in test [2], in test [3], in [4], in test [5] and in test [6] was “inactive” throughout. Also, the Potency result (in [14]; in [9]; in test [10]; with Aromatase (Homo sapiens)) was “inactive” each time. Further, the compound was called inactive in test [8].
As to `COCCOC(=O)C1=C(C)NC(C)=C(C(=O)OC/C=C/c2ccccc2)C1c1cccc([N+](=O)[O-])c1` (stereo not drawn), the Potency entry in test [1], in [9], in test [12], in test [15] and in test [10] was “inactive” each time. The Potency in [2] was 13.3 µM (active); in [3], 11.9 µM (active); in test [4], 11.9 µM (active); in test [7] it was 13.3 µM (active); in [14] it was 11.9 µM (active); in test [11], 23.9 µM [inconclusive] (active).
As to `C/C=C(\C)C(=O)OCCC(C)CCC=C(C)C` (stereo not drawn), the Potency result in test [1], in test [2], in test [5], in test [6], in test [7] and in test [14] was “inactive” in each case. Besides, the Potency result in test [9] and in [10] was “inactive” in each case. Moreover, the outcome in test [8] was inactive.
Take `CSc1ccc(Oc2ccc(S(N)(=O)=O)cc2CN(C)C)cc1C`: the Potency entry in test [1], in test [16], in test [17], in [6], in test [12] and in test [10] was “inactive” each time. Besides, the Potency in test [2] is 24.3 µM (active); in test [3] it was 27.3 µM (active); in test [4] it was 61.1 µM (active); in test [7], 54.5 µM (active); in [14], 27.3 µM (active).
